Assay outcomes deposited in PubChem by National Center for Advancing Translational Sciences (NCATS).
AmpC inh detg: AmpC beta-lactamase inhibition with detergent present; P00811; AmpC hydrolysis of nitrocefin, absorbance 480 nm, 0.01% Triton; Potency, µM (titrated, usually from 114 µM), most hits filed as inhibitors; 370,000 compounds, 0.041% hits; note: nearly all actives have a fitted effect of over 25% in size
Target sequence (P00811 whole entry, looked up): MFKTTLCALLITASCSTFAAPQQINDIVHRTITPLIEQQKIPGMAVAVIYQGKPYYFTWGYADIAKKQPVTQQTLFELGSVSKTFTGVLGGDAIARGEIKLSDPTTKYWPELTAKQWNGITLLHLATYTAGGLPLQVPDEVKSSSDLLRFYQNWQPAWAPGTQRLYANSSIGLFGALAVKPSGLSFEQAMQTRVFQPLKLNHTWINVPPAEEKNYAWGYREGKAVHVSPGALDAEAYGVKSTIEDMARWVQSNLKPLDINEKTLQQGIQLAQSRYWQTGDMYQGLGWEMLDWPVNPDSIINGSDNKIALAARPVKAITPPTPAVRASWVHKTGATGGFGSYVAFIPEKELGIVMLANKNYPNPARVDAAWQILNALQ
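20 mM phosphate pH 7.0 + 0.01% (detergent screen) or 0.0001% Triton X-100; 5.3 nM AmpC reagent; cpd preinc 15 min RT; nitrocefin (800 uM stock) to start; A480 q20 s × 4 min; Activity was normalised to no-enzyme and no-compound control wells.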
AmpC no deterg: AmpC beta-lactamase inhibition without detergent; P00811; Potency, µM (highest dose often 57.1 µM), actives largely listed as inhibitors; AmpC nitrocefin hydrolysis, absorbance 480 nm, 0.0001% Triton; AID 485341; 330,000 compounds, 0.52% hits; note: nearly all actives have a fitted effect of over 20% in size
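20 mM phosphate pH 7.0 + 0.01% (detergent screen) or 0.0001% Triton X-100; 5.3 nM AmpC reagent; cpd preinc 15 min RT; nitrocefin (800 uM stock) to start; A480 q20 s × 4 min; Activity was normalised to no-enzyme and no-compound control wells.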
Sm TGR block: inhibitors of Schistosoma mansoni thioredoxin glutathione reductase; Q962Y6; 360,000 compounds, 3% hits; Potency, µM (titrated, usually from 114 µM), actives largely listed as inhibitors; purified TGR, DTNB reduction, TNB absorbance 405 nm; note: nearly all actives have a fitted effect of over 60% in size
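Kinetic colorimetric format: TGR-catalysed, NADPH-driven DTNB reduction monitored via TNB absorbance. Enzyme dispensed at 20 nM; compound exposure 15 min at room temperature before reaction start.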
RE007 growth inh: less growth of the S. pombe RE007 Vpr strain; S. pombe RE007 Vpr strain, BacTiter-Glo ATP luminescence, 24 h; Potency, µM (highest dose often 92.2 µM), usual class: inhibitors; 360,000 compounds, 0.21% hits; AID 651644; active = well fitted falling curve with a large enough effect; inconclusive = small, poorly fitted or top-dose-only effect; inactive = no such curve, though single readings can be large or run the other way; note: nearly all actives have a fitted effect of over 50% in size
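Fission yeast strain RE007, carrying one chromosomally integrated HIV-1 vpr copy, was seeded at OD 0.01 in PMG+AL medium with 23 nL pinned compound. After 24 h at 30 °C and 99% humidity, viability was read by BacTiter-Glo luminescence.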
SARS PLP yeast: inhibitors of SARS-CoV papain-like protease in yeast | S. cerevisiae expressing SARS-CoV PLpro, growth rescue | Potency, µM (titrated, usually from 32.9 µM), hits mostly activators | 330,000 compounds, 0.19% hits | AID 485353; calls by dose curve; note: nearly all actives have a fitted effect of over 55% in size
Tb PYK inh: T. brucei pyruvate kinase inhibition. Q57TT1. TbPYK enzyme, Kinase-Glo Plus ATP luminescence, 45 min. Potency, µM (top dose mostly 76.8 µM), most hits filed as inhibitors. 410,000 compounds, 0.12% hits. AID 624173; note: nearly all actives have a fitted effect of over 50% in size
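TbPYK + substrate in 50 mM TEA pH 7.2, 100 mM KCl, 10 mM MgCl2, 0.05% BSA, 0.01% Tween-20; cpd pinned; ADP 130 uM final; 45 min RT; Kinase-Glo Plus 10 min; luminescence endpoint.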
Numbers stand for hits; [ ] = dose if it differs, or a comment. A selection: hits, their analogues and other compounds. The true share with any hit is near 3.3%. Unless noted, calls come from the whole dose curve; as a rule, active = well fitted curve in the direction sought with a large enough effect; inconclusive = small, poorly fitted or top-dose-only effect, or another doubt; inactive = no such curve, though single readings can be large; an effect the other way counts as inactive or inconclusive.

`COc1ccc(-n2c(CC3C(=O)N(C)c4ccc(C)cc43)nc3ccccc3c2=O)cc1` (stereo not given) gave AmpC inh detg inactive, Sm TGR block inactive and Tb PYK inh inactive.
Screening COc1ccc(-c2cc(C(F)(F)F)nc(S(C)(=O)=O)n2)cc1 returned AmpC inh detg inactive, AmpC no deterg inactive, Sm TGR block 25µM, RE007 growth inh inactive, SARS PLP yeast inactive and Tb PYK inh inactive.
`Cc1ccc(C)c(NC(=O)CCS(=O)(=O)c2cccc3nsnc23)c1` gave AmpC inh detg inconclusive, Sm TGR block inactive and Tb PYK inh inactive.
O=C(NC1CCCCC1)c1ccc(CSc2nc3cccnc3n2Cc2cccc(F)c2)cc1 was read as AmpC inh detg inactive, Sm TGR block inactive and Tb PYK inh inactive.
Screening O=C(CCS(=O)(=O)c1ccccc1)N(Cc1cccnc1)c1nc2ccc(Cl)cc2s1 returned AmpC inh detg inactive, Sm TGR block 1.1µM and Tb PYK inh inactive.
For COc1ccc(CCNC(=O)Cc2c(C)c3cc4c(C(C)(C)C)coc4c(C)c3oc2=O)cc1OC the results were AmpC inh detg inactive, Sm TGR block inactive and Tb PYK inh inactive.
Screening NC(=O)Cn1c(=O)n(Cc2ccco2)c(=O)c2c3c(sc21)CCCCC3 returned AmpC inh detg inactive, AmpC no deterg inactive, Sm TGR block 7.08µM, RE007 growth inh inactive, SARS PLP yeast inconclusive and Tb PYK inh inconclusive.
For O=C(CN1C(=O)CCn2nc(-c3ccccc3)cc21)NCc1ccc(F)cc1 the results were AmpC inh detg inactive, Sm TGR block inactive and Tb PYK inh inactive.
Screening CCCCCCC(=O)O[C@@H]1CC[C@H]2[C@@H]3CCc4cc(O)ccc4[C@H]3CC[C@]12C returned Tb PYK inh inactive.
`COc1ccc(-c2nc3cnc(N4CCNCC4)nc3n(CCc3ccccc3)c2=O)cc1` gave Tb PYK inh inactive.
CCOc1ccc(C(c2c(O)cc(C)n(CCOC)c2=O)N2CCN(c3ccccc3F)CC2)cc1 (stereo not given) was read as AmpC inh detg inactive, Sm TGR block 10µM and Tb PYK inh inactive.
CCOc1ccc(N2C(=O)N(Cc3ccc(C)cc3C)c3ccccc3S2(=O)=O)cc1 was read as AmpC inh detg inactive, Sm TGR block inactive and Tb PYK inh inactive.
For CN1CCN(CC(=O)c2ccccc2F)CC1 the results were AmpC inh detg inactive, AmpC no deterg inactive, Sm TGR block 11µM, RE007 growth inh inactive, SARS PLP yeast inactive and Tb PYK inh inactive.
Screening Cc1onc(-c2ccccc2)c1C(=O)n1nnc2ccccc21 returned AmpC inh detg inactive, AmpC no deterg inactive, Sm TGR block 17.8µM, RE007 growth inh inactive, SARS PLP yeast inactive and Tb PYK inh inactive.
`CCOC(=O)C1(C)/C(=N/Nc2cccc(Cl)c2)C(=O)C(=O)N1c1ccccc1` (stereo not given) gave AmpC inh detg inactive, AmpC no deterg inactive, Sm TGR block inactive, RE007 growth inh inactive, SARS PLP yeast inactive and Tb PYK inh inactive.
`COc1cccc(N=Cc2c(O)n(Cc3ccco3)c(=O)[nH]c2=O)c1` gave AmpC inh detg inactive, AmpC no deterg inactive, Sm TGR block 25µM, RE007 growth inh inactive, SARS PLP yeast inactive and Tb PYK inh inactive.
For Oc1ccccc1O the results were AmpC inh detg inconclusive, AmpC no deterg inactive, Sm TGR block 15.8µM, RE007 growth inh inactive[18.4 µM] and Tb PYK inh inactive.
For O=C(CNc1ccc(C(F)(F)F)cc1[N+](=O)[O-])OCC(=O)c1ccccc1 the results were AmpC inh detg inactive, AmpC no deterg inactive, Sm TGR block inactive, RE007 growth inh inconclusive, SARS PLP yeast inactive and Tb PYK inh inactive.
CNC(=S)NNC(=O)COc1cccc(C)c1C was read as AmpC inh detg inconclusive, AmpC no deterg inactive, Sm TGR block inactive, RE007 growth inh inactive, SARS PLP yeast 10µM and Tb PYK inh inactive.
For CCc1nnc(NC(=O)c2cc(=O)c3cc(C)ccc3o2)s1 the results were AmpC inh detg inactive, Sm TGR block inactive and Tb PYK inh inactive.
Cc1nc2cc(-c3cccc(F)c3)nn2c(C)c1CCC(=O)NCCc1ccccc1 was read as AmpC inh detg inactive, Sm TGR block 22µM and Tb PYK inh inactive.
`CCCn1c(SCC(=O)N2CCCc3ccccc32)nc2c1c(=O)n(C)c(=O)n2C` gave AmpC inh detg 35µM, AmpC no deterg inactive, Sm TGR block inactive, RE007 growth inh inactive, SARS PLP yeast inactive and Tb PYK inh inactive.
For COc1ccc2[nH]c(=O)c(CNc3ccc(C)cc3C)cc2c1 the results were AmpC inh detg inactive, AmpC no deterg inactive, Sm TGR block 13µM, RE007 growth inh inactive, SARS PLP yeast inactive and Tb PYK inh inactive.
COc1cccc(-c2nc3c(c(SCC(=O)N4CCOCC4)n2)Cc2c(CO)cnc(C)c2O3)c1 was read as AmpC inh detg inactive, AmpC no deterg inactive, Sm TGR block inconclusive, RE007 growth inh inactive, SARS PLP yeast inactive and Tb PYK inh inactive.
Screening N#C/C(N=Nc1ccccc1O)=N\Nc1ccccc1O returned AmpC inh detg inactive, AmpC no deterg inactive, Sm TGR block inactive, RE007 growth inh 11µM, SARS PLP yeast inactive and Tb PYK inh inconclusive.
CN(C1=C(NC(=O)c2ccccc2)C(=O)c2ccccc2C1=O)C1CCS(=O)(=O)C1 (stereo not given) was read as AmpC inh detg inactive, AmpC no deterg inactive, Sm TGR block inconclusive, RE007 growth inh inactive, SARS PLP yeast inactive and Tb PYK inh inactive.
`Cc1ccc2oc(=O)c3cnn(CC(=O)N4CCN(c5ccccc5F)CC4)c3c2c1` gave AmpC inh detg inactive, Sm TGR block inactive and Tb PYK inh inactive.
`N#Cc1c(N2CCNCC2)nc(-c2ccco2)c2c1CCCC2` gave AmpC inh detg inactive, AmpC no deterg inactive, Sm TGR block inactive, RE007 growth inh inactive, SARS PLP yeast inactive and Tb PYK inh inactive.
Screening CCOc1ccc(CCNC(=O)c2[nH]c3cc(OC)ccc3c2Sc2ccccc2)cc1OCC returned AmpC inh detg inactive, Sm TGR block inactive and Tb PYK inh inactive.
`CC1CCN(c2nc3c(c(=O)[nH]c(=O)n3C)n2Cc2ccccc2)CC1` gave AmpC inh detg inactive, AmpC no deterg inactive, Sm TGR block inactive, RE007 growth inh inactive, SARS PLP yeast inactive and Tb PYK inh inactive.
`CCNC(=S)Nc1cccc(S(=O)(=O)Nc2ccccc2OC)c1` gave AmpC inh detg inactive, AmpC no deterg inactive, Sm TGR block 1.8µM, RE007 growth inh inactive, SARS PLP yeast inactive and Tb PYK inh inactive.
